For 92 molecules, inhibition results are on record in PubChem BioAssay AID2013 (Sanford-Burnham Center for Chemical Genomics, 2009).

The whole screen tested about 290,000 compounds, of which about 370 (0.13%) were called active. Many of the other results were omitted from the sample, so actives are more common in it than they were. Measured potencies and affinities stand elsewhere. Unmarked numbers belong to inactive results.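 How the source made its calls: active means spots per cell inhibited over 60%, with over 100 cells counted and total cytoplasm intensity under 500,000; inconclusive means wells with under 100 cells, flagged as likely toxic; inactive means the rest.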

The target of the test is G-protein coupled receptor 55 (Homo sapiens) (UniProt Q9Y2T6). The experiment in a line: inhibition of LPI-stimulated GPR55 beta-arrestin translocation – imaging, U2OS, beta-arrestin-GFP, LPI agonist, primary screen (AID 2013).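 Further: U2OS cells stably carrying GPR55 and arrestin-GFP stimulated by 5 µM LPI near EC80; imaged beta-arrestin-GFP aggregate spots per cell after agonist stimulation; plate controls were LPI-stimulated DMSO wells for no effect and DMSO wells without LPI for full effect.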 To be noted: LPI antagonism, at 10 µM, stronger effect = higher value.
Chain of G-protein coupled receptor 55 (Homo sapiens) (Q9Y2T6 whole entry, looked up): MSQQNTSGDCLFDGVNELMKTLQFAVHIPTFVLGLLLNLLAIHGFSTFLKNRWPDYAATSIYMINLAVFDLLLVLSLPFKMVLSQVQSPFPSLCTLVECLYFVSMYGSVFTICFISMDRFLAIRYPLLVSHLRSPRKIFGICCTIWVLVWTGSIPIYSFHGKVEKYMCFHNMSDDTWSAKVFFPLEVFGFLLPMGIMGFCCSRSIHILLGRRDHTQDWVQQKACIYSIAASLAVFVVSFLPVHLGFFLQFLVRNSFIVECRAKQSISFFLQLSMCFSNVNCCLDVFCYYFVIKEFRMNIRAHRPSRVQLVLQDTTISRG
Broadly, the inhibition is the change of the read-out against control, counted positive when it falls. On to `Cc1ccc(-c2nn(-c3ccccc3)c3[nH]c(=O)c(CNCc4ccccc4)cc23)cc1`, for which the inhibition is 11.1%.

Take `COc1ccc(-c2noc(-c3ccccc3-c3ccccc3)n2)cc1`: the inhibition was 10.6%.

`CC(=O)Oc1ccc(C(=O)Cc2ccccn2)c(O)c1`: the inhibition was 1%.

On to `CC(=O)Oc1ccc2ccccc2c1C(NC(=O)Cc1ccccc1)c1ccc(Cl)cc1` (configuration not stated), for which the inhibition is 3.5%.

On to `CC1(C(=O)N(Cc2ccccc2)Cc2ccccc2)CC1(Br)Br` (configuration not stated), for which the inhibition is 80.9% (active).

`O=C(NCc1cccnc1)C(=O)Nc1ccc([N+](=O)[O-])cc1`: the inhibition is -2.9%.

As to `CC(C)(C)n1nnnc1C(c1cccs1)N(Cc1cccnc1)Cc1ccco1` (configuration not stated), the inhibition was 57.6%.

`COC(=O)c1c(NC(NC(=O)C(C)C)C(Cl)(Cl)Cl)sc2c1CCCC2` (configuration not stated): the inhibition is 76.3% (active).

As to `Cc1[nH]c(C)c(S(=O)(=O)N2CCCCC2)c1C(=O)N1CCCCC1`, the inhibition is 29.6%.

Regarding `COc1ccc(C(=O)C2CCCN(Cc3cn(C)nc3-c3ccccc3)C2)cc1F` (configuration not stated), the inhibition is 4.8%.

`O=C(CSc1nc2ccccc2o1)Nc1ccccc1N1CCOCC1`: the inhibition is -2.4%.

As for `Cc1ccc(C(=O)NC2CC(C)(C)NC(C)(C)C2)cc1Cl`, the inhibition was -5.9%.

For `CCCN1C2CCCC1CC(NC(=O)c1cc(OC)cc(OC)c1)C2` (configuration not stated), the inhibition was 4.9%.

In the case of `Cc1nc2ccccc2n1CC(O)Cn1c(C(F)(F)F)nc2ccccc21` (configuration not stated), the inhibition was 6.6%.

In the case of `COc1ccc(C(=O)NCC2(c3ccc(OC)c(OC)c3)CCCC2)c(OC)c1`, the inhibition was -8.5%.

Regarding `O=C(O)CSc1nc2ccccc2n1-c1ccccc1`, the inhibition is 6.1%.

Take `O=C(c1ccco1)N(CC1CCCO1)c1nc(-c2ccccc2)cs1` (configuration not stated): the inhibition was -1.7%.

In the case of `CCOC(=O)c1c(N)sc(N)c1C(=O)OCC`, the inhibition was 6.2%.

For `CCOC(=O)C1CCCN(C(=O)C2CCC(CNS(=O)(=O)c3ccc(NC(C)=O)cc3)CC2)C1` (configuration not stated), the inhibition is -10.7%.

Take `COc1ccc(C)cc1NS(=O)(=O)c1cn(C)nc1C`: the inhibition is 3.9%.

As for `CC(C)C[C@H](NC(=O)Nc1ccccc1F)C(=O)O`, the inhibition was 2.2%.

Take `CCOc1ccc(N(CC(=O)Nc2ccc(C)c(F)c2)C2=NC3CS(=O)(=O)CC3S2)cc1` (configuration not stated): the inhibition is 2.9%.

`Cc1nnc(-c2cccc(Br)c2)c2cn(-c3cccc(Br)c3)nc12`: the inhibition is 1.6%.

With `CCCCn1c(NC(C)=O)c(C#N)c2nc3ccccc3nc21`, the inhibition was 17%.

`CC1(C)CC(=O)C(CC(=O)Nc2ccc(S(N)(=O)=O)cc2)=C(O)C1`: the inhibition is 2.1%.

For `O=S1(=O)Cc2cc3ccccc3cc2C1`, the inhibition is 16.4%.

For the molecule `Cc1cc(Nc2ccc(F)cc2F)n2ncnc2n1`, the inhibition was -4.7%.

Consider `O=C(c1cc2cc(Br)ccc2o1)N1CCN(c2ccccc2)CC1`, for which the inhibition was 5.9%.

In the case of `CC(C)CNC(=O)CC(c1ccccc1)c1ccccc1`, the inhibition was -4.4%.

In the case of `CC(C)(C)OC(=O)N1CCC(NC(=O)c2[nH]cnc2C(=O)N[C@@H](Cc2ccccc2)C(=O)OCc2ccccc2)CC1`, the inhibition was 41.8%.

With `O=C(NCc1ccco1)C(=O)NCC1OCCN1C(=O)c1ccc(Cl)cc1` (configuration not stated), the inhibition was 2.4%.

As for `O=C(COc1ccc([N+](=O)[O-])cc1)Nc1ccccc1N1CCCC1`, the inhibition was 7.8%.

As for `Cn1nnc2c(N3CCCCC3)nccc21`, the inhibition was 14.8%.

As to `Cc1cc(NS(=O)(=O)c2ccc(NC(=O)C(C)Oc3ccc(C(C)C)cc3)cc2)no1` (configuration not stated), the inhibition is -4.7%.

Turning to `O=C(NCc1ccccc1Cl)c1ccc2c(c1)SC1=NS(=O)(=O)CCN12`, the inhibition was -9.3%.

Regarding `CCOc1cccc(OCCNC2CCCC2)c1`, the inhibition was -14.7%.

With `COC(=O)C1=CN(C(C)C)C=C(C(=O)OC)C1c1cc(Br)c(OC)c(OC)c1`, the inhibition is 0.5%.

As to `O=C(COC(=O)c1cc(S(=O)(=O)N2CCc3ccccc3C2)ccc1Cl)NCc1ccco1`, the inhibition is 7.3%.

In the case of `COc1cccc(NC(=O)CN(C)CC(=O)Nc2cccc(C(F)(F)F)c2)c1`, the inhibition was -8.3%.

With `CCOc1ccc(NC(=O)c2ccccc2OCC(=O)c2ccc(C)cc2)cc1`, the inhibition was -16%.

For the molecule `Cc1ccc(Cn2cc(SCC(=O)Nc3nccs3)c3ccccc32)cc1`, the inhibition was 2.5%.

Consider `COc1cccc(-c2cc(=O)c3cc(NC(=O)c4ccc(Cl)cc4)ccc3[nH]2)c1`, for which the inhibition was -2.5%.

Take `CC(C)N(C=O)C1(C(=O)NC2CCCCC2)CCCCC1`: the inhibition was 5.3%.

Consider `O=C(CC(=O)NCc1ccc(Cl)cc1)NCc1ccc(Cl)cc1`, for which the inhibition is 1.9%.

On to `CC(NC(=O)C12CC3CC(CC(C3)C1)C2)c1ccc2c(c1)OCCO2` (configuration not stated), for which the inhibition is 3%.

Take `CCOc1ccc(Cl)cc1CSc1n[nH]c(C)n1`: the inhibition is -12.3%.

In the case of `Cc1cccc(N=Nc2c(C)[nH]n(C(N)=S)c2=O)c1C`, the inhibition is 10.8%.

On to `O=C(CCS(=O)(=O)c1cccc2nonc12)N1CCOCC1`, for which the inhibition was -5.5%.

Take `Cc1ccc(Cn2c(SCC(=O)Nc3cccc(C)n3)nc3c2c(=O)n(C)c(=O)n3C)cc1`: the inhibition is 4.3%.

As to `COc1ccc(C2c3ccc(O)cc3Oc3ncn(Cc4ccco4)c(=N)c32)cc1OC` (configuration not stated), the inhibition is 33%.

With `Cn1c(N)c(C(=O)COC(=O)CCC2CCCCC2)c(=O)n(C)c1=O`, the inhibition is 8.4%.

With `CC(c1ccc(F)cc1)n1cc(C(=O)NCc2ccccn2)nn1` (configuration not stated), the inhibition was -1.6%.

Take `Cc1ccc(OCC(=O)N/N=C/C=C/c2ccco2)cc1C`: the inhibition is -3.3%.

`O=C(COc1ccc(Br)cc1)NC(=S)Nc1ccccc1N1CCOCC1`: the inhibition is 0.7%.

As to `CC(=O)N1CCN(c2ccc(NC(=O)c3ccc([N+](=O)[O-])cc3Cl)cc2)CC1`, the inhibition is 3.5%.

Take `COc1ccc(CCN2C(=O)c3[nH]nc(-c4ccccc4O)c3C2c2ccccc2)cc1OC` (configuration not stated): the inhibition is 1.6%.

On to `CSc1nsc(SC)c1NC(=O)N1CCCCC1`, for which the inhibition was 3.9%.

Take `CC1NC(=S)N(C2CCCCC2)C1=O` (configuration not stated): the inhibition is 2.5%.

For the molecule `CC1=NN(c2ccccc2)C(=O)/C1=C/C=C/c1ccccc1`, the inhibition was 5.8%.

For the molecule `O=C(CC12CC3CC(CC(C3)C1)C2)NC(Cc1ccccc1)C(=O)O` (configuration not stated), the inhibition was 10.7%.

Take `CC1Cn2c(nc(=O)c3c2NCN(CCc2ccccc2)C3)S1` (configuration not stated): the inhibition is 3.9%.

Consider `CC(=O)Nc1ccc(C(=O)OCC(=O)Nc2ccccc2Sc2ccccc2)cc1`, for which the inhibition was 16.2%.

Consider `CC(C)Sc1cc(N2CCCC2)nc(-c2ccccc2Cl)n1`, for which the inhibition is 7.8%.

`CC(=O)N1CCN(c2nc(C)nc3sc4c(c23)CCC(C)C4)CC1` (configuration not stated): the inhibition is 22.1%.

Turning to `CCOc1ccccc1NC(=O)NCCc1c[nH]c2ccccc12`, the inhibition is 5.7%.

Turning to `COc1ccc(C(CCNCc2ccc(F)cc2)c2ccc(F)cc2)cc1` (configuration not stated), the inhibition is 45.1%.

With `CCOC(=O)c1c(CN2CCOCC2)n(-c2ccccc2)c2cc(Br)c(OC)cc12`, the inhibition was 23.1%.

As to `CCOC(=O)C1=C(C)NC(C)=C(C(=O)OC)C1c1cccc([N+](=O)[O-])c1` (configuration not stated), the inhibition is 14.8%.

As for `Clc1ccccc1C(c1ccccc1)(c1ccccc1)n1ccnc1`, the inhibition was 98.7% (active).

Consider `COc1cc(NC(=O)CSCC(=O)Nc2cc(OC)cc(OC)c2)cc(OC)c1`, for which the inhibition was -13.3%.

For `CN(C)S(=O)(=O)N1CCN(C(=O)c2cccc(Br)c2)CC1`, the inhibition is 1.7%.

For the molecule `CCOC(=O)c1c(NC(=O)C2=C(C)NC(=S)NC2c2ccc(F)cc2F)sc(C)c1C` (configuration not stated), the inhibition was 10%.

Regarding `Fc1ccc(NC(=S)NC2CCN(Cc3ccccc3)CC2)cc1`, the inhibition is 28.1%.

On to `Cc1cc(NC(=O)C2C3C(=O)N(Cc4ccc(Cl)cc4)C(C(=O)NC4CCCCC4)C34C=CC2(C)O4)no1` (configuration not stated), for which the inhibition is 9.6%.

In the case of `COc1ccccc1-c1c(-c2ccc(OCC(=O)NN)cc2O)n[nH]c1C(F)(F)F`, the inhibition is 4.3%.

For `N=c1c2c(-c3ccccc3)c(-c3ccccc3)n(Cc3ccco3)c2ncn1CCCn1ccnc1`, the inhibition was 24.2%.

Take `CCOc1ccccc1NC(=O)NCc1ccco1`: the inhibition was 11.3%.

On to `O=C(/C=C/c1cccc(Br)c1)NCC1CCCCC1`, for which the inhibition is -3.3%.

`COc1ccccc1CN(CC(=O)NCc1ccc(F)cc1)C(=O)c1csnn1`: the inhibition was 4%.

Regarding `COc1ccc(/C=C/c2nc3ccccc3n2C)cc1`, the inhibition is -8.1%.

Turning to `CCCn1c2c(c(O)c(C(=O)Nc3ncccc3O)c1=O)CCCC2`, the inhibition is -10.6%.

As for `CCCNC(=O)C(Sc1ccccc1)c1ccccc1` (configuration not stated), the inhibition was 8.1%.

As to `COc1ccc(C(=O)NNC(=O)c2cccc(F)c2)cc1`, the inhibition is -5.9%.

As for `Cc1ccc(NS(=O)(=O)c2cccc(C(=O)O)c2)cc1S(=O)(=O)N1CCCCC1`, the inhibition is 5.9%.

`CC(C)N=C(NS(=O)(=O)c1ccccc1)C(Cl)(Cl)Cl`: the inhibition is 52.5%.

As to `O=C1CC(C(=O)O)(c2ccccc2)c2cccc(F)c21` (configuration not stated), the inhibition is -1.7%.

As to `CSc1c(CC(=O)Nc2ccccc2)n(C)c2ccccc12`, the inhibition was -1%.

For `CCCCC1(CO)C(=O)N(c2ccccc2)N(c2ccccc2)C1=O`, the inhibition was -5.2%.

Regarding `CC(c1ccccc1C(O)c1ccccc1)N(C)C` (configuration not stated), the inhibition was 28.9%.

As to `Cc1ccc(NC2=C/C(=N/S(=O)(=O)c3cccs3)c3ccccc3C2=O)cc1`, the inhibition was 16%.

For `Cn1c(C(=O)N[C@@H](Cc2ccccc2)C(=O)NCCC(=O)O)cc2cc(Cl)ccc21`, the inhibition was 2.2%.

As for `O=C1CC(SC(=Nc2ccccc2)Nc2ccccc2)C(=O)N1c1ccc(Cl)cc1` (configuration not stated), the inhibition is 6.2%.
